Source: PubChem
HT1080NT lethal: qHTS for induction of synthetic lethality in tumor cells producing 2HG: qHTS for the HT-1080-NT fibrosarcoma cell line. HT-1080-NT fibrosarcoma viability, CellTiter-Glo ATP luminescence, 48 h. Potency, µM (doses to about 46.1 µM), without a hit: at the highest dose activity, negative = less viability, hits mostly cytotoxic. 360,000 compounds, 1.6% hits;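 further: NT is the 2HG producing partner of a matched IDH1 knockdown line; potency means the concentration at half of the fitted maximal effect; 0% = DMSO-treated cells and -100% = media-only wells without cells; nearly all actives have a fitted effect of over 55% in size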
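Viability by CellTiter-Glo luminescence after 48 h compound exposure at 37C of HT-1080-NT cells (750/well, RPMI, 5% FBS). % activity scaled between DMSO wells and medium-only wells, then curve-fitted and categorized by curve class.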
DT40 TDP1 no CPT: qHTS for Inhibitors of human tyrosyl-DNA phosphodiesterase 1 (TDP1): qHTS in cells in absence of CPT; DT40 Tdp1-/- hTDP1 cells, no CPT, ATP luminescence, 48 h; Potency, µM (top dose mostly 46.2 µM), inactives show at the highest dose activity change, negative = growth inhibition, hits mostly inhibitors; 420,000 compounds, 15% hits; AID 686978, 2013; further: potency means the concentration at half of the fitted maximal effect; nearly all actives have a fitted effect of over 55% in size
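DT40 Tdp1-/-;hTDP1 cells, no CPT (DMSO vehicle only), 400 cells/well; compounds pin-transferred; ≥48 hr, 37 °C; CellTiter-Glo 30 min RT dark, luminescence read.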
IL1B secr inh: qHTS for Inhibitors of Inflammasome Signaling: IL-1-beta AlphaLISA Primary Screen; THP-1 LPS/ATP IL-1B secretion, AlphaLISA, 16 h; hits give low values; activity change, % at 57.5 µM; 360,000 compounds, 4.7% hits; AID 743279, 2014; in the data active means activity change below about -50%; inconclusive means mostly about -30% to -49%
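THP-1 cells pretreated 1 hr with compounds (up to 57.5 uM final), then stimulated with LPS (250 ng/mL final) plus ATP (1.25 mM final); secreted IL-1B measured by AlphaLISA after 16 hr, decreased signal indicating inhibition.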
TDP1 cell CPT: qHTS for Inhibitors of human tyrosyl-DNA phosphodiesterase 1 (TDP1): qHTS in cells in presence of CPT; chicken DT40 Tdp1-/-;hTDP1 cells + 20 nM CPT, ATP luminescence, 48 h; Potency, µM (series often up to 46.2 µM), inactives show at the highest dose activity change, negative = growth inhibition, usual class: inhibitors; 420,000 compounds, 12% hits; AID 686979, 2013; further: potency means the concentration at half of the fitted maximal effect; nearly all actives have a fitted effect of over 55% in size
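Chicken DT40 Tdp1-/- cells stably complemented with human TDP1 were seeded at 400 cells/well in medium containing 20 nM camptothecin, exposed to pin-transferred compounds, and grown at 37 °C for at least 48 hr. Viability was read as ATP luminescence.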
HT1080 IDH1KD tx: qHTS for induction of synthetic lethality in tumor cells producing 2HG: qHTS for the HT-1080-IDH1KD cell line; AID 686971, 2013; HT-1080 IDH1 knockdown viability, ATP luminescence, 48 h; 360,000 compounds, 2% hits; Potency, µM (doses to about 46.1 µM), without a hit: at the top dose activity, negative = toxicity, most hits filed as cytotoxic;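 further: potency means the concentration at half of the fitted maximal effect; 0% = DMSO wells and -100% = cell-free medium wells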
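HT-1080-IDH1KD cells (IDH1 knocked down), 750/well in RPMI with 5% FBS, treated with compound 48 h at 37 degrees C. Viability by CellTiter-Glo luminescence, normalised to DMSO and no-cell wells; concentration-response curves classed.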
Active calls of the source: *. This is a sample that favours compounds with a hit; in the whole collection about 19% have one here. Unless noted, the call rests on the fitted dose curve; in most records, active means well fitted curve in the direction sought with a large enough effect; inconclusive means small, poorly fitted or top-dose-only effect, or another doubt; inactive means no such curve, though single readings can be large; an effect the other way counts as inactive or inconclusive. Unless noted, on the % scale 0 is the no-effect control and ±100 the full control effect.

Screening O/N=C(\c1ccc(Cl)cc1)c1cc2ccccc2o1 returned HT1080NT lethal -29%, DT40 TDP1 no CPT 18µM*, IL1B secr inh -12, TDP1 cell CPT 18µM* and HT1080 IDH1KD tx inconclusive.
For O=C(NCCc1nc2ccccc2n1CCOc1ccccc1)C1CCCCC1 the results were DT40 TDP1 no CPT -16% and TDP1 cell CPT inconclusive.
Screening O=C(C1CC1)N1CCc2cc(Br)cc(S(=O)(=O)Nc3ccc(C(F)(F)F)cc3)c21 returned DT40 TDP1 no CPT 16µM* and TDP1 cell CPT 18µM*.
Screening C/[N+]([O-])=C/c1c(OCc2ccccc2)ccc2ccccc12 returned HT1080NT lethal 0%, DT40 TDP1 no CPT 23µM*, IL1B secr inh -11, TDP1 cell CPT -1% and HT1080 IDH1KD tx -3%.
CC(=O)Nc1ccc(S(=O)(=O)N2CCN(Cc3cccc([N+](=O)[O-])c3)CC2)cc1 was read as HT1080NT lethal -4%, DT40 TDP1 no CPT 23µM*, IL1B secr inh -2, TDP1 cell CPT inconclusive and HT1080 IDH1KD tx -4%.
For Cn1cnc([N+](=O)[O-])c1S(=O)(=O)Oc1ccc(Cl)cc1 the results were HT1080NT lethal 21µM*, DT40 TDP1 no CPT 2.1µM*, IL1B secr inh -97*, TDP1 cell CPT 0.65µM* and HT1080 IDH1KD tx 16µM*.
Screening Cc1ccc(/C(N)=N/OC(=O)N2CCOCC2)cc1 returned HT1080NT lethal inconclusive, DT40 TDP1 no CPT inconclusive, IL1B secr inh -17, TDP1 cell CPT 18µM* and HT1080 IDH1KD tx 18µM*.
`CCOc1ccc2nc(SCC(=O)NNC(=O)c3ccco3)c(C)cc2c1` gave HT1080NT lethal 12%, DT40 TDP1 no CPT -14%, IL1B secr inh -2, TDP1 cell CPT -15% and HT1080 IDH1KD tx -1%.
Screening CC(C)(C)OC(=O)N1CCC(c2c(C(=O)O)cnn2-c2ccccc2Cl)CC1 returned HT1080NT lethal 12%, DT40 TDP1 no CPT -11%, IL1B secr inh 17, TDP1 cell CPT -10% and HT1080 IDH1KD tx 1%.
Cc1ccc(S(=O)(=O)Nc2ccc3ccccc3c2)cc1 was read as HT1080NT lethal -6%, DT40 TDP1 no CPT inconclusive, IL1B secr inh inconclusive, TDP1 cell CPT inconclusive and HT1080 IDH1KD tx -3%.
Screening CN1CCN(CCCNC(=O)c2ccc(/C=C3/Sc4ccccc4N(Cc4cccc(Cl)c4)C3=O)cc2)CC1 returned HT1080NT lethal 28%, DT40 TDP1 no CPT inconclusive, IL1B secr inh -4, TDP1 cell CPT inconclusive and HT1080 IDH1KD tx -26%.
Screening COc1ccc(CNC(=O)c2sc3nc4c(c(C(F)(F)F)c3c2N)CCC4)cc1OC returned HT1080NT lethal 6%, DT40 TDP1 no CPT 16µM*, IL1B secr inh inconclusive, TDP1 cell CPT inconclusive and HT1080 IDH1KD tx 2%.
Screening CC(C)Oc1cccc(C(=O)C2CCCN(Cc3cnc(N4CCCC4)s3)C2)c1 (centres undefined) returned HT1080NT lethal -24%, DT40 TDP1 no CPT inconclusive, IL1B secr inh inconclusive, TDP1 cell CPT inconclusive and HT1080 IDH1KD tx -21%.
`COCCCN1C(=O)c2ccc(C(=O)N3CCN(c4ccccc4OC)CC3)cc2C1=O` gave HT1080NT lethal 0%, DT40 TDP1 no CPT 16%, IL1B secr inh 11, TDP1 cell CPT -10% and HT1080 IDH1KD tx 0%.
Screening COc1ccccc1C(=O)Nc1ccnn1C1CCN(C/C=C/c2ccccc2)CC1 returned HT1080NT lethal -3%, DT40 TDP1 no CPT inconclusive, IL1B secr inh -19, TDP1 cell CPT 23µM* and HT1080 IDH1KD tx 3%.
Cc1cnc(C(=O)OC(C)C(=O)NC2CCCc3ccccc32)cn1 (centres undefined) was read as HT1080NT lethal 4%, DT40 TDP1 no CPT -4%, IL1B secr inh 11, TDP1 cell CPT 24% and HT1080 IDH1KD tx 9%.
For CCc1nc(N)c(C#N)c(-c2ccc(F)cc2)c1C the results were HT1080NT lethal 5%, DT40 TDP1 no CPT 0%, IL1B secr inh 9, TDP1 cell CPT -2% and HT1080 IDH1KD tx 6%.
For NS(=O)(=O)c1ccc(CCNC(=O)CN2CCN(S(=O)(=O)c3ccccc3F)CC2)cc1 the results were HT1080NT lethal 9%, DT40 TDP1 no CPT -23%, IL1B secr inh 14, TDP1 cell CPT inconclusive and HT1080 IDH1KD tx -3%.
For O=C(CCCC1=NS(=O)(=O)c2ccccc2N1)N1CCN(c2ccc(Cl)cc2)CC1 the results were HT1080NT lethal 0%, DT40 TDP1 no CPT inconclusive, IL1B secr inh 10, TDP1 cell CPT 16µM* and HT1080 IDH1KD tx -1%.
`CCC(=O)N1CCc2cc(S(=O)(=O)N(CC)c3cccc(C)c3)ccc21` gave HT1080NT lethal -9%, DT40 TDP1 no CPT inconclusive, IL1B secr inh -2, TDP1 cell CPT inconclusive and HT1080 IDH1KD tx -20%.
`O=C(CSc1ccc2ccccc2c1)NCCc1ccc(O)c(O)c1` gave HT1080NT lethal -27%, DT40 TDP1 no CPT 23µM*, IL1B secr inh -53*, TDP1 cell CPT 16µM* and HT1080 IDH1KD tx inconclusive.
For O=C(NCCc1ccccc1)C1CCN(c2nc3ccccc3o2)CC1 the results were HT1080NT lethal 4%, DT40 TDP1 no CPT -14%, IL1B secr inh -4, TDP1 cell CPT -9% and HT1080 IDH1KD tx -4%.
O=C(c1ccc(Br)o1)N1CCN(c2ccc3nnc(-c4ccc(F)cc4)n3n2)CC1 was read as HT1080NT lethal -12%, DT40 TDP1 no CPT 18µM*, IL1B secr inh -3, TDP1 cell CPT inconclusive and HT1080 IDH1KD tx -1%.
`CCc1ccc(/C=C2\SC(=S)N(CCCC(=O)N3CCCC3)C2=O)cc1` gave HT1080NT lethal 1%, DT40 TDP1 no CPT inconclusive, IL1B secr inh -29, TDP1 cell CPT inconclusive and HT1080 IDH1KD tx 2%.
Screening S=c1[nH]nc(-c2cccnc2)n1/N=C/c1ccc(Br)s1 returned HT1080NT lethal -1%, DT40 TDP1 no CPT -3%, IL1B secr inh 18, TDP1 cell CPT 13% and HT1080 IDH1KD tx -6%.
